# MRP reversal = reverses drug resistance mediated by MRP | H69AR cells + 2 uM doxorubicin, CellTiter-Glo, 72 h | differential viability (reversal), % at 10 µM | 0.04% of 85,000 active | AID 602;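 active = viability drop by adding the cancer drug above about 55%, with treated viability meeting a 40% cutoff, limit read from the data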;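 also: viability without doxorubicin minus viability with 2 µM doxorubicin for each compound; larger differential means the compound sensitizes cells more to doxorubicin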
# CYP2C19 inh = blocks human cytochrome P450 2C19; P33261; CYP2C19 Supersomes, luciferin-H EGE luminescence, 30 min; inhibition, % at 5 µM; 21% of 96,000 active;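 active = CYP2C19 inhibition above a set limit at 5 µM in the primary screen, cut at about 50% in these data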;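 also: plate controls were negative control wells for no effect and 2.5 mM tranylcypromine positive control for full effect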
# Target sequence (P33261 whole entry, looked up): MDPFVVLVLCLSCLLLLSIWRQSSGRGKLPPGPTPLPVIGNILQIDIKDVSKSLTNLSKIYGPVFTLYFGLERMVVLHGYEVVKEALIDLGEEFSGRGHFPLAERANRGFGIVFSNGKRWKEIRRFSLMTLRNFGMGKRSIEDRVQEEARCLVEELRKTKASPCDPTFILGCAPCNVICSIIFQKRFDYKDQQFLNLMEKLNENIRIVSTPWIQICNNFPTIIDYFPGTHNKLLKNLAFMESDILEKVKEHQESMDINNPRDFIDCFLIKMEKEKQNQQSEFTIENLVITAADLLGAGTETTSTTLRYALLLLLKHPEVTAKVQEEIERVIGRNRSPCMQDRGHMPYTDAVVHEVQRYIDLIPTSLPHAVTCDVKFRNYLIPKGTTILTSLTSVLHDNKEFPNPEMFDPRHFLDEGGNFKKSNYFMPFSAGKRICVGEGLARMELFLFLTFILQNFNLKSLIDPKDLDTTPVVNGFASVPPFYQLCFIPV
# CYP2C19 activ = cytochrome P450 2C19 (human) activation | P33261 | recombinant CYP2C19, luciferin-H EGE luminescence; stronger effect = higher value; 0 = fully inhibited enzyme, 1 = untreated enzyme | activation factor at 5 µM | 96,000 tested, under 10 active | AID 1025;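 active = activation factor of at least 2 at 5 µM in the primary screen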;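 also: 0 = wells with 2.5 mM tranylcypromine and 1 = vehicle-only wells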
# CYP2C9 inhib = human CYP2C9 inhibition. CYP2C9 Supersomes, luciferin-H conversion, luminescence. inhibition, % at 5 µM. 20% of 96,000 active. AID 777;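 active = blocking of liver enzyme CYP2C9 beyond about 50% at 5 µM, limit read from the data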
# MRP-1 activ = activates MRP-1 | H69AR cells + doxorubicin, viability rescue, CellTiter-Glo | viability increase, % at 10 µM | 0.61% of 140,000 active | AID 799;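 active = viability gain under doxorubicin at or above a set limit, the compound median plus 3 SD, cut at about 4.7% in these data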;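 also: MRP-1 overexpressing cells given doxorubicin 25 µM after compound pretreatment; 18-22 h compound pretreatment then 72 h with doxorubicin before readout; 0% = doxorubicin-only wells and 100% = vehicle-treated cells without doxorubicin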
# CYP2C9 act = CYP2C9 (human) activation | P11712 | recombinant CYP2C9, luciferin-H conversion, luminescence; stronger effect = higher value; factor 1 = untreated enzyme, 0 = blocked | activation factor at 5 µM | 1.4% of 96,000 active;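 active = activation factor of 2 or more for CYP2C9 at a 5 µM dose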;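 also: 0 = sulfaphenazole-blocked wells and 1 = vehicle-only wells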
# An asterisk follows results filed as active; nt = no result shown. This is a sample that favours compounds with a hit; in the whole collection about 21% have one here.
SMILES,MRP reversal,CYP2C19 inh,CYP2C19 activ,CYP2C9 inhib,MRP-1 activ,CYP2C9 act
Cc1ccc(-c2nn(-c3ccccc3)cc2C2SCC(=O)N2Cc2ccccc2)o1 (configuration not stated),-33.0,8.5,0.9,45.2,1.0,0.5
O=C(Nc1ccc(F)cc1)NC1CCCCC1,4.6,23.4,0.8,18.7,0.3,0.8
Cc1cc(-c2ccc(/C=N/n3cnnc3)o2)ccc1Cl,nt,nt,nt,nt,1.1,nt
CCCCCCn1c(SCC(=O)Nc2cc(C)on2)nc2ccccc2c1=O,-14.2,47.2,0.5,70.8*,-2.0,0.3
CCNC(=S)NNC(=O)c1cc(-c2cccc(C)c2)nc2ccccc12,nt,4.3,1,51.8*,-0.5,0.5
COCCn1c(SCC#N)nnc1-c1ccc2c(c1)OCO2,10.3,16.0,0.8,11.2,1.0,0.9
Cc1nc(N2CCN(C(=O)COc3ccccc3)CC2)c2c(C)c(C)sc2n1,34.1,36.0,0.6,92.6*,-1.1,0.1
Cc1ccc(C(=O)NCc2ccc3c(c2)OCO3)cc1S(=O)(=O)N1CCOCC1,17.0,66.0*,0.3,76.0*,-1.5,0.2
Cc1ccc(-n2nnnc2SCC(N)=O)c(C)c1,3.9,8.0,0.9,-5.5,-2.3,1.1
S=C(NCCc1ccccc1)NCc1cccs1,nt,nt,nt,nt,-2.2,nt
Cc1noc(C)c1COC(=O)C1CC(O)CN1S(=O)(=O)c1ccc(Cl)cc1 (configuration not stated),-7.2,71.2*,0.3,26.0,-1.2,0.7
N#CC(C#N)=NNc1ccc(S(=O)(=O)N2CCCC2)cc1,nt,nt,nt,nt,5.1*,nt
CC1=C(C(=O)OC(C)C)C(c2c(O)ccc3ccccc23)NC(=O)N1 (configuration not stated),21.1,86.4*,0.1,6.5,-3.0,0.9
O=C(CN1C(=O)NC2(CCCCCC2)C1=O)NCc1ccco1,0.7,6.6,0.9,5.9,-1.8,0.9
CC1CC2=C(C(=O)O1)C(c1ccc(Cl)cc1)Nc1ccccc1N2 (configuration not stated),nt,nt,nt,nt,-2.0,nt
O=C(Nc1ccccc1)/C(=C\c1ccncc1)NC(=O)c1ccccc1,nt,100.3*,0,95.6*,-3.0,0
CN1C(=O)CSc2ccc(NC(=O)NCCC3=CCCCC3)cc21,3.2,24.7,0.8,27.5,-1.3,0.7
C=CCNc1nc(-c2cc3ccccc3o2)cs1,nt,nt,nt,nt,0.2,nt
CCc1ccc(OCC(=O)NC(NC(=S)Nc2ccccc2C)C(Cl)(Cl)Cl)cc1 (configuration not stated),nt,nt,nt,nt,-5.8,nt
COc1cccc(C(=O)NCC(=O)OCc2ccc(F)cc2Cl)c1,nt,nt,nt,nt,-1.0,nt
Cc1ccc2c(CSc3nnc(N)s3)cc(=O)oc2c1,nt,84.8*,0.2,39.9,-1.9,0.6
CCCc1cc(=O)[nH]c(Nc2cc(OC)ccc2OC)n1,-6.2,2.9,1,43.0,-2.5,0.6
Cn1cccc1C(=O)c1ccc(Cl)cc1Cl,-2.9,13.0,0.9,17.4,-2.6,0.8
C/C(=N\O)c1ccc2c3ccccc3n(C)c2c1,10.6,34.2,0.7,54.8*,1.3,0.5
O=C(Oc1ccc(-c2cnc3ccccc3n2)cc1)c1cccc([N+](=O)[O-])c1,nt,66.7*,0.3,14.6,0.0,0.9
SMILES,MRP reversal,CYP2C19 inh,CYP2C19 activ,CYP2C9 inhib,MRP-1 activ,CYP2C9 act
CCC1(CC)C(=O)C(C)(C)C(=O)OC1c1ccccn1 (configuration not stated),15.4,32.8,0.7,60.0*,-1.1,0.4
COc1ccc(S(=O)(=O)N2CCSC2c2ccccc2)cc1 (configuration not stated),-12.8,99.4*,0,-61.6,-2.7,1.6
O=C(NCCCn1ccnc1)C1c2ccccc2Oc2ccccc21,15.0,99.8*,0,98.4*,-3.3,0
COc1ccc(OC)c(N(CC(=O)N2CCc3ccccc3C2)S(C)(=O)=O)c1,-6.7,23.8,0.8,4.3,-1.8,1
COc1ccccc1/C=C/C=N/N1CCN(Cc2cccc3ccccc23)CC1,nt,6.0,0.9,-5.6,-0.1,1.1
CCc1ccc(Nc2nnc(SCC(=O)Nc3cccnc3Cl)s2)cc1,nt,nt,nt,nt,0.9,nt
CC(C)SC1=NC(C)(C)C=C(/C=C/c2c(Cl)cccc2Cl)N1,10.4,78.4*,0.2,69.9*,-5.2,0.3
COc1ccc2c(c1)O/C(=C\c1sccc1C)C2=O,nt,nt,nt,nt,3.0,nt

# Screens as filed in PubChem.
